Experimental data: PubChem BioAssay AID1851 (National Center for Advancing Translational Sciences (NCATS), 2009)
Where “and” joins values, the source holds several entries; their conditions need not be identical. Equal entries are not always repeated. Out of some 16,000 compounds screened, about 5,800 (36%) were called active. Another 23% or so got no clear call; they are omitted. Calls follow the shape of the dose curve; as a rule, active = well fitted curve in the direction sought with a large enough effect; inconclusive = small, poorly fitted or top-dose-only effect, or effect the other way; inactive = no such curve, though single readings can be large or run the other way. Some of the results follow.

Target: Cytochrome P450 2C19 (Homo sapiens) (UniProt P33261)
Sequence (P33261 whole entry, looked up): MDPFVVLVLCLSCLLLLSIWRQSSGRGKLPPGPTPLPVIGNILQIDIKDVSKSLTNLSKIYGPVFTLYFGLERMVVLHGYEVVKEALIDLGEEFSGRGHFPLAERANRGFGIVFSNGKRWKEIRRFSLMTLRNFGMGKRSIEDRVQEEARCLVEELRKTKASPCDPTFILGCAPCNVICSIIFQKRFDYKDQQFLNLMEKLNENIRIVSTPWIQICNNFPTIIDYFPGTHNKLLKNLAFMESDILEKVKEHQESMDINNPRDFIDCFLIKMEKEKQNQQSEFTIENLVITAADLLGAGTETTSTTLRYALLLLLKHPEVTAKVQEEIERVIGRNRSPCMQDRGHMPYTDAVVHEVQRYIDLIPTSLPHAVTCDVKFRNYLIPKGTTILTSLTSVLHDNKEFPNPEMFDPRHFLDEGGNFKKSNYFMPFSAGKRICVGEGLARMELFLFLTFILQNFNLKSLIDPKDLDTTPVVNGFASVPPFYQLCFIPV
Assay: Cytochrome panel assay with activity outcomes
Conditions: recombinant CYP, pro-luciferin dealkylation, luminescence, p450-cyp2c19; series mostly up to 57.1 µM; activity, negative = inhibition: at the top concentration
% is scaled to controls: 0 for no effect and ±100 for the full control effect.

activity, negative = inhibition, inactive:
CCN1CCCC1CNC(=O)C(=O)Nc1ccccc1OC (stereo not given) -21.8%, CO/N=C\[C@@H](OC)[C@H](C)/C=C\CC(=O)OC -12.9% [at 11.4 µM], O=C(N/N=C1/C[C@@H](O)[C@@H](O)[C@@H]2[C@H]3C(=O)N(c4ccc(F)cc4F)C(=O)[C@@H]3CC[C@@H]12)OCc1ccccc1 -16.8% [at 11.4 µM], CC(C)=NNc1ncnc2nc[nH]c12 43.1% [at 11.4 µM], C/C(CCN1CCCc2nc(C)c(C)cc21)=N\O[C@@H](C)c1cn([C@H](CO)Cc2ccccc2)nn1 -18.6% [at 11.4 µM] and 31.1% [at 11.4 µM], CN(C)Cc1cc(Cl)c(O)c(CN(C)C)c1 2.46% [at 11.4 µM], N#Cc1cccc(-c2nc(N3CCNCC3)c3ccccc3n2)c1 -10%, O=c1[nH][nH]c(C(F)(F)F)c1C=Nc1cccc(Cl)c1 26.9%, O=C(Nc1ccc([N+](=O)[O-])cc1Cl)c1cc(Cl)ccc1O -30.4%, COc1ccc([C@@H]2CC(=O)c3c(O)cc(O[C@H]4O[C@@H](CO[C@H]5O[C@@H](C)[C@@H](O)[C@@H](O)[C@@H]5O)[C@@H](O)[C@@H](O)[C@@H]4O)cc3O2)cc1O 4.66% [at 25.6 µM], O[C@H](CN1CCN(c2cccc(Cl)c2)CC1)C(c1ccccc1)c1ccccc1 -35.5%, COc1ccc(-c2nc3cnc(N4CCN(C)CC4)nc3n(C)c2=O)cc1 -40.9%, CCN(CC)CCNC(=O)c1ccc(Cl)c(S(=O)(=O)Nc2ccccc2OC)c1 -26.4%, O=C(CN1C(=O)C2C3C=CC(C3)C2C1=O)Nc1ccc2c(c1)OCCO2 (stereo not given) -37.3%, N[C@@H](CSCc1ccc(I)cc1)C(=O)O 12.9% [at 11.4 µM], O=C(c1ccc(Cl)cc1)N1CCN(C(=O)c2ccco2)CC1 -25.8%, Cc1nn(Cc2ccccc2Cl)c(C)c1NC(=O)CCCn1nc(C)c([N+](=O)[O-])c1C -20.6%, O=C(c1ccco1)N1CCC2(CC1)CCN(C(c1ccccc1)c1ccccc1)CC2 -18.3%, O=C1Nc2ccccc2C1=Nc1ccc(S(=O)(=O)Nc2nccs2)cc1 21.4% [at 11.4 µM], C=C(NC(=O)C(=C)NC(=O)c1csc(C2=N[C@@H]3c4csc(n4)[C@@H]4NC(=O)c5csc(n5)[C@@H]([C@](C)(O)[C@H](C)O)NC(=O)[C@@H]5CSC(=N5)/C(=C/C)NC(=O)[C@@H]([C@H](C)O)NC(=O)c5csc(n5)[C@]3(CC2)NC(=O)[C@@H](C)NC(=O)C(=C)NC(=O)[C@@H](C)NC(=O)[C@@H]([C@@H](C)CC)N[C@H]2C=Cc3c([C@H](C)O)cc(nc3[C@@H]2O)C(=O)O[C@H]4C)n1)C(N)=O 15.8% [at 25.6 µM], C#CCCCO/N=C1/C[C@@H](O)[C@@H](O)[C@@H]2[C@H]3C(=O)N(c4ccc(F)cc4F)C(=O)[C@@H]3CC[C@H]12 14.9% [at 11.4 µM], O=C(O)c1nnsc1COCc1ccccc1 2.27% [at 11.4 µM], O=C1c2ccccc2-c2ccc(NC(=O)[C@H]3CCCC[C@@H]3C(=O)O)cc21 -17.3% [at 11.4 µM], CO[C@@H]1COC(=O)C/C=C\[C@@H](C)[C@H](OC)COC(=O)[C@@H](C)COC(=O)C/C=C\[C@H]1C 4.43% [at 11.4 µM], C#CC[N+](CC)(CC)CC#Cc1cccc(Cl)c1 -10.1%, COc1ccc(-c2nc3cnc(Nc4ccccc4)nc3n(CCC#N)c2=O)cc1 -8.02%, NC(=O)CNC(=O)[C@@H]1CC2(CC(c3ccc(Cl)cc3)=NO2)CN1C(=O)c1ccccc1 (stereo not given in full) 2.94%, CCOC(=O)N/N=C1/C[C@@H](O)[C@@H](O)[C@@H]2[C@@H]3C(=O)N(CC)C(=O)[C@H]3CC[C@H]12 -7.53% [at 11.4 µM], CCNc1ncc2nc(C)c(=O)n(CCC#N)c2n1 -8.35%, CC(C)(CN)CN 26.4% [at 11.4 µM], COc1ccc(C[C@@H]2C(=O)N[C@H](C)C(=O)N(C)[C@@H]3Cc4ccc(cc4)Oc4cc(ccc4O)C[C@H](C(=O)N[C@@H](C)C(=O)N[C@H](C)C(=O)N2C)N(C)C3=O)cc1 1.07% [at 11.4 µM], O=C(O)Cc1c[nH]c2ccc(O)cc12 36%, COCCNC(=O)CSc1ncnc2sccc12 -22.8%, O=C(O)c1ccc(/C=N\N=C2c3ccccc3-c3ccccc32)cc1 19.5% [at 11.4 µM], C=C(C)COc1ccc2c(c1)CCC1C2CC[C@]2(C)C(=O)/C(=N/O)CC12 (stereo not given in full) 19.2% [at 11.4 µM], CC(=O)N1CCC[C@@]2(CCN(Cc3ccccc3)C2)C1 6.21%, CCC(c1nnnn1CC1CCCO1)N(CCN1CCOCC1)Cc1cc2cc(C)ccc2[nH]c1=O (stereo not given) 1.58%, CCOc1ccc(N2C(=O)/C(=C/c3cccs3)N(CC(=O)OC)C2=S)cc1 -17.3%, COc1ccc(/C=N/NC(=O)C2CCN(c3ncc(C(F)(F)F)cc3Cl)CC2)cc1 -2.67%, C[C@]1(O)CC[C@H]2[C@H]3CC=C4N5CCN=C5CC[C@@]4(C)[C@H]3CC[C@@]21C 14.3% [at 11.4 µM], COCC(=O)N1CCC2(CCCN(C(=O)Nc3ccccc3)C2)CC1 3.47%, COc1ccccc1NC(=O)Nc1nc(-c2cccnc2)nc2ccccc12 36.6%, NC(=O)NC(=O)Nc1ccccc1Cl -12.5%, Clc1ccccc1-c1ccc2ncnc(NCCN3CCOCC3)c2c1 -26.1%, O=C(O)c1ccc(CNCc2ccccc2)cc1 -4.75% [at 11.4 µM], CC(NC(=O)c1ccc(N2CCCC2=O)cc1)c1ccccc1 (stereo not given) 0.679%

AC50, inactive:
CC(=O)N1CCC[C@@]2(CCN(c3ncccn3)C2)C1

AC50, active:
Oc1cc2c(cc1O)CN(C(=S)NCCc1ccc(Cl)cc1)CCC2 0.316 µM, O=C(c1cnn(-c2ccccc2)c1)c1ccc2ccccc2c1O 5.62 µM, O=C(O)c1ccccc1N/N=C\c1ccnc2ccccc12 15.8 µM, COCC(=O)N1CCC2(CCN(Cc3ccncc3)CC2)CC1 0.0251 µM, Cc1cc(C(=O)CSc2nnc(-c3ccccc3)o2)c(C)n1CC1COc2ccccc2O1 (stereo not given) 1.12 µM, C=CCNCCCCOc1c(Cl)cc(C)cc1Br 8.91 µM, CC1(C)Cc2c(sc3nc(-c4ccccc4)n(N)c(=O)c23)CO1 25.1 µM, CS(=O)(=O)N(Cc1cc2ccccc2[nH]c1=O)C1CCCCC1 15.8 µM, Cn1ncc(C#N)c1NC(=O)C1CC(c2ccc(Cl)cc2)=NO1 (stereo not given) 0.316 µM, Cc1ccc(NC(=O)Nc2ncccc2C)cc1 15.8 µM, COc1ccc(C(=O)NCC(=O)OCc2cccc(Br)c2)cc1 3.55 µM, O=C(c1cccc(F)c1)N1CCC2(CCCN(c3ncccn3)C2)CC1 6.31 µM, Cc1ccc(C)c(Nc2nc3nonc3nc2N2CCOCC2)c1 25.1 µM, CCC/C=C(\CCC)C(NP(=O)(c1ccccc1)c1ccccc1)c1ccc(-c2ccccc2)cc1 (stereo not given) 7.94 µM, CCCCN1CSC(=S)N(Cc2ccccc2)C1 1.26 µM, CCOC(=O)c1[nH]c(C)c(/C(O)=C2\C(=O)C(=O)N(CCN3CCOCC3)C2c2cccs2)c1C (stereo not given) 8.91 µM, CCOC(=O)c1c(C)nc2sc3c(=O)n(-c4ccc(C)cc4)cnc3c2c1-c1ccc(OC)cc1 1.26 µM, COc1ccc(-n2ccnc2SCC(=O)Nc2ccccc2)cc1 4.47 µM, CNC(=O)[C@H](C)[C@@H]1C[C@@]1(C)[C@@H](NC(=O)OCc1ccccc1)c1ccccc1 0.631 µM, Oc1cccc(-c2nc3c4c(ncn3n2)-c2ccccc2CC42CCCC2)c1 25.1 µM, Cc1[nH]n(-c2ccccc2)c(=O)c1CCOC(=O)c1ccc(C(F)(F)F)cc1 3.98 µM, CC1(C)SC(=S)N(NC(=O)Nc2ccccc2)C1N(O)C(=O)Nc1ccccc1 (stereo not given) 14.1 µM, Cc1cc(NC(=O)Nc2ccc3c(ccn3C)c2)sn1 3.16 µM, Cc1cc(C)n2nc(SCc3cc(=O)oc4ccc5ccccc5c34)nc2n1 8.91 µM, COc1ccc(C2C(=O)N(CCc3ccccc3)CC(=O)N2C2CCCC2)cc1 (stereo not given) 11.2 µM, OCCNc1nc(SCc2ccccc2)nc2sc3c(c12)CCC3 2.82 µM, NCCCCNS(=O)(=O)c1cccc2c(Cl)cccc12 0.1 µM, COC(=O)c1sccc1NC(=O)CN(C)NS(=O)(=O)c1ccc(F)cc1 14.1 µM, NCCSc1nc2ccccc2s1 1.58 µM, O=C(N/N=C/c1cccc(Oc2ccccc2)c1)c1cccc(Br)c1 2.24 µM, Cn1c(=O)c2c(nc(N3CCN(c4ccccn4)CC3)n2Cc2ccc(Cl)cc2Cl)n(C)c1=O 6.31 µM, NNCCc1ccccc1 794 nM and 316 nM, O=C(c1ccco1)N(CCC(c1ccccc1)c1ccco1)Cc1ccco1 (stereo not given) 3.98 µM, COc1ccc2c(=O)c(-c3ccccc3C)c(C)oc2c1 20 µM, CCOc1ccc(C2=Nn3c(nnc3-c3ccco3)SC2)cc1 3.16 µM, CC(C)c1ccc(CNc2cc(N3CCCC3)ccc2[N+](=O)[O-])cc1 1.78 µM, Cc1cc(Oc2ccccc2)nc(-c2ccccc2)n1 11.2 µM, Cc1cc(NC(=O)Nc2ccc(N(C)C)cc2)c2cc(F)cc(F)c2n1 15.8 µM, C=CCn1c(C)cc(C(=O)CN2C(=O)c3ccccc3C2=O)c1C 3.98 µM, CN=c1nc(-c2ccccc2)n(-c2ccccc2)s1 3.16 µM, Cc1[nH]c2ccccc2c1CCNC(=O)c1ccc2c(c1[N+](=O)[O-])C(=O)c1ccccc1C2=O 1.26 µM, CC(C)OCCCN1CN(S(=O)(=O)c2cccc(Cl)c2)c2nc3ccccc3nc21 3.16 µM, CC(C)C1NC(=S)N(Cc2ccccc2)C1=O (stereo not given) 2 µM
